The text below walks through data of PubChem BioAssay.

SMILES strings stand for the structures. Active and inactive are the calls of the source.

One experiment in a line: probe aLefty1 binding on compound microarray – biochemical, small-molecule microarray, 635/667 nm fluorescence, primary screen (AID 1153).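 Also: score merges spot fluorescence with signal-to-noise ratio from the scanned slide images.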 Conditions: higher = more signal.
Compound `CCN1C(=O)[C@H]2[C@H]3[C@H](O)[C@H](O)CC(=NOCC(C)C)[C@H]3CC[C@H]2C1=O` yielded a composite z-score of -0.0658.

On to `COC(OC)[C@@H](C)[C@H](OC)[C@@H](C)[C@H](OC)c1ccccc1`, for which the composite z-score was -0.235.

As for `COC(=O)[C@H](C)NC(=O)CCC1CC(OC(=O)NCc2ccc3c(c2)OCO3)CC2(CCCC(COC(=O)NCc3ccccc3)O2)O1` (some centres not stated), the composite z-score was -0.0061.

On to `CO[C@@H](C1CCCCC1)[C@@H](C)[C@H](OCc1cccc(Br)c1)[C@@H](C)CO`, for which the composite z-score was -0.401.

Regarding `CC(C)CON=C1[C@H]2CCn3c(=O)n(C)c(=O)n3[C@H]2[C@H](O)[C@@H]2O[C@H]12`, the composite z-score is -0.0559.

As for `C[C@]12CCC3c4ccc(OCC5CO5)cc4CCC3C1CC[C@@H]2O` (some centres not stated), the composite z-score is -0.0011.

As to `CO[C@@H]1C=CCC(=O)N[C@@H](C)C(=O)OC[C@@H](OC)[C@H](C)C=CCC(=O)OC[C@H]1C`, the composite z-score was -0.149.

With `OC[C@H]1O[C@H](C#Cc2ccccc2)C=C[C@@H]1O`, the composite z-score was -0.425.

`CC(C)[C@@H](OCc1ccccc1)[C@H](C)C=NO[C@H](C)c1cn([C@@H]2COC[C@H]2O)nn1` returned a composite z-score of -0.111.

As for `CN1CCc2nc(-c3ccccc3)c(-c3ccccc3)cc2C1`, the composite z-score was -0.0748.

On to `O=C1[C@H]2[C@H]3[C@H](O)[C@H](O)CC(=NOC[C@@H](O)COCc4ccco4)[C@@H]3CC[C@H]2C(=O)N1Cc1ccc2c(c1)OCO2`, for which the composite z-score is -0.0984.

On to `CCOC(=O)[C@H](CC(C)C)NC(=O)CCC1CC(OC(=O)NCc2ccc3c(c2)OCO3)CC2(CCCC(COC(=O)NCCc3ccccc3OC)O2)O1` (some centres not stated), for which the composite z-score was found to be 0.0437.

For the compound `C[C@@H]1CC[C@H]2C(=O)OC(CN3C(=O)c4ccccc4C3=O)CN2[C@H]1c1ccc(Br)cc1` (some centres not stated), the composite z-score came to 0.0315.

Regarding `O=C1C=C[C@@H](O)[C@@H]2[C@@H]3C(=O)N(Cc4ccc5c(c4)OCO5)C(=O)[C@@H]3CC[C@@H]12`, the composite z-score is -0.0061.

In the case of `COC(=O)[C@H](C)NC(=O)CCC1CC(OC(=O)NCc2cccc3ccccc23)CC2(CCCC(COC(=O)NCCCN3CCCC3=O)O2)O1` (some centres not stated), the composite z-score came to 0.582.

`CO[C@@H]1COC(=O)[C@H](COCc2ccccc2)NC(=O)CC=C[C@@H](C)[C@H](OC)COC(=O)[C@@H](C)NC(=O)CC=C[C@H]1C` gave a composite z-score of -0.193.

In the case of `CON=C(C)CCN1CCCCc2nc(C)c(C)cc21`, the composite z-score came to 0.168.

`C#CCCCON=C1[C@H]2CCn3c(=O)n(Cc4cc5c(cc4Cl)OCO5)c(=O)n3[C@H]2[C@H](O)[C@@H]2O[C@H]12` gave a composite z-score of -0.101.

`C[C@H]1CC[C@H]2C(=O)N[C@H](Cc3ccccc3)C(=O)N2[C@@H]1c1ccccc1`: the composite z-score was -0.108.

In turn, `CC(CCN1CCc2nc(-c3ccccc3)c(-c3ccccc3)cc2C1)=NO[C@H](C)c1cn([C@H](CO)Cc2ccccc2)nn1` gave a composite z-score of 0.057.

For the compound `C#CCCCON=C1C[C@@H](O)[C@@H](O)[C@@H]2[C@@H]3C(=O)N(C[C@@H]4CCCO4)C(=O)[C@@H]3CC[C@@H]12`, the composite z-score was found to be 0.145.

As for `CCOC(=O)[C@H](CC(C)C)NC(=O)CCC1CC(OC(=O)NCc2ccc3c(c2)OCO3)CC2(CCCC(COC(=O)NCCOC)O2)O1` (some centres not stated), the composite z-score is 0.292.

The compound `COc1ccc(OC[C@@H](CO)OC)cc1` gave a composite z-score of -0.145.

Turning to `COC(=O)[C@@H]1CC[C@H](C)[C@@H](c2ccc(C)cc2)N1C(=O)c1ccc(C=NOC[C@@H](O)[C@H]2O[C@@H]3OC(C)(C)O[C@@H]3[C@H]2O)cc1`, the composite z-score was determined as 0.0313.

For `CC(=O)OC[C@H]1O[C@H](CC=NO[C@@H](C)c2cn([C@H](CO)Cc3ccccc3)nn2)C=C[C@@H]1OC(C)=O`, the composite z-score is -0.196.

Regarding `COC(=O)[C@H](C)NC(=O)CCC1CC(OC(=O)NCc2ccc3c(c2)OCO3)CC2(CCCC(COC(=O)NCCC(C)C)O2)O1` (some centres not stated), the composite z-score amounted to 0.0774.

The next experiment can be described thus: plasmodial surface anion channel blockers, osmotic lysis – cell-based, P. falciparum Indochina, OD700, 1 h, primary screen (AID 1154). Conditions: P. falciparum Indochina infected RBC osmotic lysis, higher = more signal, called active from +8 up or from −8 down.
Take `CCOC(=O)CCN1C(=O)[C@H]2[C@H]3[C@H](O)[C@H](O)CC(=NOCC=C(C)CCC=C(C)C)[C@H]3CC[C@H]2C1=O`: the z-score was 1.09 (inactive).

In the case of `CCOC(=O)[C@H](Cc1ccccc1)NC(=O)CCC1CC(OC(=O)NCc2cccc3ccccc23)CC2(CCCC(COC(=O)NCCOc3ccccc3)O2)O1` (some centres not stated), the z-score is -0.623 (inactive).

`CCOC(=O)[C@H](CC(C)C)NC(=O)CCC1CC(OC(=O)NCCc2ccc(F)cc2)CC2(CCCC(COC(=O)NCCCN3CCCC3=O)O2)O1` (some centres not stated): the z-score is 1.3 (inactive).

For `CC(=O)OC[C@H]1O[C@H](CC=NOC(C)CN2CCCCc3nc(C)c(C)cc32)C=C[C@@H]1OC(C)=O` (some centres not stated), the z-score is 0.595 (inactive).

For the compound `C#CCCCON=C1[C@H]2CCn3c(=O)n([C@@H](CC)c4ccccc4)c(=O)n3[C@H]2[C@H](O)[C@@H]2O[C@H]12`, the z-score is 0.957 (inactive).

Consider `CO[C@H]1C[C@@H]2C[C@H](O)CC(CC(=O)O[C@@H](C=CCC(C)C)C[C@@H]3CC[C@H](C)[C@@H](C1)O3)O2`, for which the z-score was 0.818 (inactive).

Regarding `C=CC[C@@H]1C=C[C@H](ON=C[C@@H](NS(=O)(=O)c2ccc(C)cc2)[C@H](C)C=CCC(=O)OC)[C@@H](CO)O1`, the z-score was 1.16 (inactive).

As to `CO[C@H]1COC(=O)CCC[C@H](C)[C@@H](OC)COC(=O)CC=C[C@@H]1C`, the z-score was -1.29 (inactive).

Turning to `O=C(NN=C1C[C@@H](O)[C@@H](O)[C@@H]2[C@@H]3C(=O)N(Cc4ccccc4)C(=O)[C@@H]3CC[C@H]12)OCc1ccccc1`, the z-score is 0.464 (inactive).

Take `CCOC(=O)[C@H](CC(C)C)NC(=O)CCC1CC(OC(=O)NCCc2ccc(F)cc2)CC2(CCCC(COC(=O)NCc3cccc4ccccc34)O2)O1` (some centres not stated): the z-score was 15.2 (active).

Regarding `CCN1C(=O)[C@H]2[C@H]3[C@H](O)[C@H](O)CC(=NOCC(C)C)[C@H]3CC[C@H]2C1=O`, the z-score was -0.135 (inactive).

As to `COC(OC)[C@@H](C)[C@H](OC)[C@@H](C)[C@H](OC)c1ccccc1`, the z-score is -0.271 (inactive).

As for `COC(=O)[C@H](C)NC(=O)CCC1CC(OC(=O)NCc2ccc3c(c2)OCO3)CC2(CCCC(COC(=O)NCc3ccccc3)O2)O1` (some centres not stated), the z-score was 1.08 (inactive).

Turning to `CO[C@@H](C1CCCCC1)[C@@H](C)[C@H](OCc1cccc(Br)c1)[C@@H](C)CO`, the z-score was 2.08 (inactive).

With `CC(C)CON=C1[C@H]2CCn3c(=O)n(C)c(=O)n3[C@H]2[C@H](O)[C@@H]2O[C@H]12`, the z-score is -0.399 (inactive).

With `C[C@]12CCC3c4ccc(OCC5CO5)cc4CCC3C1CC[C@@H]2O` (some centres not stated), the z-score was 24.3 (active).

As for `CO[C@@H]1C=CCC(=O)N[C@@H](C)C(=O)OC[C@@H](OC)[C@H](C)C=CCC(=O)OC[C@H]1C`, the z-score is -0.0896 (inactive).

With `OC[C@H]1O[C@H](C#Cc2ccccc2)C=C[C@@H]1O`, the z-score is 1.74 (inactive).

On to `CC(C)[C@@H](OCc1ccccc1)[C@H](C)C=NO[C@H](C)c1cn([C@@H]2COC[C@H]2O)nn1`, for which the z-score is 0.551 (inactive).

Turning to `CN1CCc2nc(-c3ccccc3)c(-c3ccccc3)cc2C1`, the z-score was 0.296 (inactive).

As for `O=C1[C@H]2[C@H]3[C@H](O)[C@H](O)CC(=NOC[C@@H](O)COCc4ccco4)[C@@H]3CC[C@H]2C(=O)N1Cc1ccc2c(c1)OCO2`, the z-score was 30 (active).

Turning to `CCOC(=O)[C@H](CC(C)C)NC(=O)CCC1CC(OC(=O)NCc2ccc3c(c2)OCO3)CC2(CCCC(COC(=O)NCCc3ccccc3OC)O2)O1` (some centres not stated), the z-score was -1.67 (inactive).

On to `C[C@@H]1CC[C@H]2C(=O)OC(CN3C(=O)c4ccccc4C3=O)CN2[C@H]1c1ccc(Br)cc1` (some centres not stated), for which the z-score is 3.61 (inactive).

`O=C1C=C[C@@H](O)[C@@H]2[C@@H]3C(=O)N(Cc4ccc5c(c4)OCO5)C(=O)[C@@H]3CC[C@@H]12`: the z-score is 1.26 (inactive).

For `COC(=O)[C@H](C)NC(=O)CCC1CC(OC(=O)NCc2cccc3ccccc23)CC2(CCCC(COC(=O)NCCCN3CCCC3=O)O2)O1` (some centres not stated), the z-score is 0.381 (inactive).

`CO[C@@H]1COC(=O)[C@H](COCc2ccccc2)NC(=O)CC=C[C@@H](C)[C@H](OC)COC(=O)[C@@H](C)NC(=O)CC=C[C@H]1C`: the z-score was -0.302 (inactive).

As for `CON=C(C)CCN1CCCCc2nc(C)c(C)cc21`, the z-score was -0.149 (inactive).

For `C#CCCCON=C1[C@H]2CCn3c(=O)n(Cc4cc5c(cc4Cl)OCO5)c(=O)n3[C@H]2[C@H](O)[C@@H]2O[C@H]12`, the z-score was 0.649 (inactive).

On to `C[C@H]1CC[C@H]2C(=O)N[C@H](Cc3ccccc3)C(=O)N2[C@@H]1c1ccccc1`, for which the z-score is -0.189 (inactive).

Turning to `CC(CCN1CCc2nc(-c3ccccc3)c(-c3ccccc3)cc2C1)=NO[C@H](C)c1cn([C@H](CO)Cc2ccccc2)nn1`, the z-score is 1.6 (inactive).

`C#CCCCON=C1C[C@@H](O)[C@@H](O)[C@@H]2[C@@H]3C(=O)N(C[C@@H]4CCCO4)C(=O)[C@@H]3CC[C@@H]12`: the z-score was -0.262 (inactive).

`CCOC(=O)[C@H](CC(C)C)NC(=O)CCC1CC(OC(=O)NCc2ccc3c(c2)OCO3)CC2(CCCC(COC(=O)NCCOC)O2)O1` (some centres not stated): the z-score was 1.3 (inactive).

As to `COc1ccc(OC[C@@H](CO)OC)cc1`, the z-score was -0.578 (inactive).

Turning to `COC(=O)[C@@H]1CC[C@H](C)[C@@H](c2ccc(C)cc2)N1C(=O)c1ccc(C=NOC[C@@H](O)[C@H]2O[C@@H]3OC(C)(C)O[C@@H]3[C@H]2O)cc1`, the z-score is 0.465 (inactive).

With `CC(=O)OC[C@H]1O[C@H](CC=NO[C@@H](C)c2cn([C@H](CO)Cc3ccccc3)nn2)C=C[C@@H]1OC(C)=O`, the z-score was -0.719 (inactive).

For `COC(=O)[C@H](C)NC(=O)CCC1CC(OC(=O)NCc2ccc3c(c2)OCO3)CC2(CCCC(COC(=O)NCCC(C)C)O2)O1` (some centres not stated), the z-score was 19.8 (active).
